# Hits are enriched below; roughly 3.6% of the tested compounds scored in any of these assays.
# mHTT-CaM PPI inh – disrupts binding of mutant huntingtin to calmodulin | inhibition, % at 15 µM | hit rate 3.6% among 190,000 | AID 1671202 | AlphaScreen His-mHTT/GST-CaM binding, luminescence;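 also: 0% = both proteins with DMSO and 100% = one protein alone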
# Target sequence (P42858 whole entry, looked up, stated change not applied): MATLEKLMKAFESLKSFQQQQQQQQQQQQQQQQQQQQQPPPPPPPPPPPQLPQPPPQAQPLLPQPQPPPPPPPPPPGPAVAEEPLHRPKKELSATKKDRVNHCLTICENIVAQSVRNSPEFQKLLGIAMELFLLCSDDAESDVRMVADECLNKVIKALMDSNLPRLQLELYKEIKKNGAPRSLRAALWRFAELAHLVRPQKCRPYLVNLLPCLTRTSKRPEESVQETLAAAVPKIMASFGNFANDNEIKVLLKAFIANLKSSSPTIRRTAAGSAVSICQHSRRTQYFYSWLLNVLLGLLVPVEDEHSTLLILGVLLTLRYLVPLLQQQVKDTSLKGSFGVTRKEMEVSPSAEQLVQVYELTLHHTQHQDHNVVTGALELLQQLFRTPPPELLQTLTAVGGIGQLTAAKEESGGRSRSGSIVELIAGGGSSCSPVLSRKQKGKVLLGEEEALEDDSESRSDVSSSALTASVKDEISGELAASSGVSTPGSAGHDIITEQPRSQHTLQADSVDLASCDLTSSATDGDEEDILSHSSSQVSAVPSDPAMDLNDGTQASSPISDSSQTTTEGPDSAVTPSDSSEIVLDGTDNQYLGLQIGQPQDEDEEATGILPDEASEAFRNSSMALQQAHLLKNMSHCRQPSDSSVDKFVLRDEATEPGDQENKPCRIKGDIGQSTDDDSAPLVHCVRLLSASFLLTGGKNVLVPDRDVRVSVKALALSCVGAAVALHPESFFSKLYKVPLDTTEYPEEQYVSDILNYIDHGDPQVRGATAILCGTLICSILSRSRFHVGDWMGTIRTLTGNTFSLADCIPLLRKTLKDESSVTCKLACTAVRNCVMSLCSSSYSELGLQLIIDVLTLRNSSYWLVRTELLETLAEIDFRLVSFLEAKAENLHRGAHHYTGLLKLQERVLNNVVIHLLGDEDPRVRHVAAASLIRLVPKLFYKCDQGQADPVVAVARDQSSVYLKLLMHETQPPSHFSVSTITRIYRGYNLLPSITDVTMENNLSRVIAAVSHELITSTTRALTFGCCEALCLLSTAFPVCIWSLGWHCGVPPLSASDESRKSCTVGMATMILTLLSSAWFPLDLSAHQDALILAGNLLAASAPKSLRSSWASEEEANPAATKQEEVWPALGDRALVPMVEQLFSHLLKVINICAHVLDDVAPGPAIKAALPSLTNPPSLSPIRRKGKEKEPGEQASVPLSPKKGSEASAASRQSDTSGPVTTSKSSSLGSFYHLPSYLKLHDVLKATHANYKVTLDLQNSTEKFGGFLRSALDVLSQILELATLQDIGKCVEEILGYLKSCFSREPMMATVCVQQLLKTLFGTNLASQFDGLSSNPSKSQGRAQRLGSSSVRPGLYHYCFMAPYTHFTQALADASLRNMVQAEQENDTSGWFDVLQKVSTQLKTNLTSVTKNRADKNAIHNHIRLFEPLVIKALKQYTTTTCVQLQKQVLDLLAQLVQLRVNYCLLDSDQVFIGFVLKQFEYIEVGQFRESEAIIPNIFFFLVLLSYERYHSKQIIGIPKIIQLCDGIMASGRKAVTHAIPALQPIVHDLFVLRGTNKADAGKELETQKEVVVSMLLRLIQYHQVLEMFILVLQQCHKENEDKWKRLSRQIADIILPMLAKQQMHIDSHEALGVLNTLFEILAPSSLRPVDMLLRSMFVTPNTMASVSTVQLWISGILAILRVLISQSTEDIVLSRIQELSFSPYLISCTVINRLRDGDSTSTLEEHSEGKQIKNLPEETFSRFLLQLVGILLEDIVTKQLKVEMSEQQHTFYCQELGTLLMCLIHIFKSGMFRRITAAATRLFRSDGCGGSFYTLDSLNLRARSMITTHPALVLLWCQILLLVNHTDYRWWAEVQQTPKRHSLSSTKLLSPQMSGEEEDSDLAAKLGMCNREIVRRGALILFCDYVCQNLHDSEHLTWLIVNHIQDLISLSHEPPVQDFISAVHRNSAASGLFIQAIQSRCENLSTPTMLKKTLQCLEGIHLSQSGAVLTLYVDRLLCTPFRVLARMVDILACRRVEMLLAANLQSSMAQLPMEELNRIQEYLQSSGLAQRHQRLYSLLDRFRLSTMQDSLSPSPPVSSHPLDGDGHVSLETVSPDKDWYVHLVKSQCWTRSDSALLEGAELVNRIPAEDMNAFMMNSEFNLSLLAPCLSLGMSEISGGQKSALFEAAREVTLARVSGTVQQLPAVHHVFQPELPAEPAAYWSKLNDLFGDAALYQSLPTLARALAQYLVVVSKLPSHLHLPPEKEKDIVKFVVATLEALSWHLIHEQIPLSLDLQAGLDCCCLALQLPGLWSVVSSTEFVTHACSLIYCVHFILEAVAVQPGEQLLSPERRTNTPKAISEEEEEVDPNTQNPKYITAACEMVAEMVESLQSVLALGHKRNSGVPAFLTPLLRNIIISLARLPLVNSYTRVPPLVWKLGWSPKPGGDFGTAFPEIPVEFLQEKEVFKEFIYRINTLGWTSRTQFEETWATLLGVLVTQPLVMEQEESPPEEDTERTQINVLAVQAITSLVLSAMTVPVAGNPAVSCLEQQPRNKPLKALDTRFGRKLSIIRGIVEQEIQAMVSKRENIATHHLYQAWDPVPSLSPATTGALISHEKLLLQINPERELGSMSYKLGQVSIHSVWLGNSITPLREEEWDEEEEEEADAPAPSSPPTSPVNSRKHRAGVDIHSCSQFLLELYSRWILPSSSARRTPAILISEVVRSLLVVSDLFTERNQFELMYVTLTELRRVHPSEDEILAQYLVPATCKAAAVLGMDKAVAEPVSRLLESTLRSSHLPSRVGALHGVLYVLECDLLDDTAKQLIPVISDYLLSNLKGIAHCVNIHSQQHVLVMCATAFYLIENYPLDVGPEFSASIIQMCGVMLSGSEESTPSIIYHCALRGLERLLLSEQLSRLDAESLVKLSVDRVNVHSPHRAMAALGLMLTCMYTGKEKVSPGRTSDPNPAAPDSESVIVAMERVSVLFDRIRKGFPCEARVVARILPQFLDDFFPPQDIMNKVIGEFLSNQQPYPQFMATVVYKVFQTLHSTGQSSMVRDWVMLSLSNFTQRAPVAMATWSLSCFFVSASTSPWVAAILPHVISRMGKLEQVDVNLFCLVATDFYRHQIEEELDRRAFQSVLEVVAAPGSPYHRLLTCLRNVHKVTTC
# Pf apPOL block – Pf-apPOL DNA polymerase inhibition; hit rate 0.25% among 210,000; inhibition, % at 10 µM; Recombinant Pf-apPOL, molecular beacon fluorescence, 1.5 h; AID 1794808
# * marks the source's active call; other numbers are inactive results; i = inactive; . = no result given. Rule as the data show it: active = inhibition above about 50%; inactive = the rest.
SMILES,mHTT-CaM PPI inh,Pf apPOL block
Cc1c(C)n(CC(O)CN2CCCCCC2)c2ccccc12 (stereo unspecified),10,-8
CC(C)C[C@H](CO)N(Cc1ccccc1)S(=O)(=O)N(Cc1ccccc1)[C@@H](CO)CC(C)C,75*,-5
Cc1ccnc(N2CCCC(C(=O)N3CCCCCC3)C2)n1 (stereo unspecified),-2,-4
O=c1c2c(ccn1Cc1nc(C3CC3)no1)ccn2CC1CC1,-4,-4
O=S(=O)(Nc1cccc(F)c1)c1ccc(-c2ccccc2)cc1,79*,-4
O=C(Cc1ccccc1Cl)Nc1nnc(COc2ccccc2)o1,84*,-9
COc1ccccc1NC1=CC(=NS(=O)(=O)c2cccs2)c2ccccc2C1=O,91*,-15
Cc1cccc(NC(=O)N2CCCC2c2ccccc2Cl)c1 (stereo unspecified),-7,1
COc1cccc(CNc2ccccc2)c1,4,-2
COc1cccc(C2C3=C(NCCN=C3c3ccc(Cl)cc3)C(=O)N2c2ccccc2)c1 (stereo unspecified),7,5
CC(NC(=O)c1ccc2ncnc(N3CCCCC3)c2c1)c1ccccc1 (stereo unspecified),-5,-4
CCOc1ccccc1Nc1nc(-c2ccccn2)cs1,37,-3
O=C(Nc1nccs1)c1ccc(NC(=O)c2ccccc2-c2ccccc2C(=O)O)cc1,84*,-1
CC(=O)N1CCC2(CC1)N=C(c1ccccc1O)CC(c1ccccc1O)N2 (stereo unspecified),47,-1
Nc1ccc(N=Nc2ccccc2)c(N)n1,52*,.
O=c1nc(/C=C/c2ccc(-c3ccc(Br)cc3)o2)cc(C(F)(F)F)[nH]1,99*,-4
Cc1cccc(C2CCCN2C(=O)c2nc3nc(C)cc(C(F)F)n3n2)c1 (stereo unspecified),-1,-5
O=C(c1ccc(Br)cc1)c1ccc(N2CCOCC2)c([N+](=O)[O-])c1,12,0
Cc1cc(=O)oc2cc(OCC(O)CN3CCN(Cc4ccccc4)CC3)ccc12 (stereo unspecified),0,-2
Cc1c(Cl)cccc1NC(=O)Cn1cc2c(n1)CCC(C)C2 (stereo unspecified),-13,-3
COc1ccc(NC(NC(=O)c2ccc([N+](=O)[O-])cc2)C(Cl)(Cl)Cl)cc1 (stereo unspecified),53*,-2
COc1ccc(C2Nc3ccccc3NC3=C2C(=O)CC(c2ccccc2)C3)cc1 (stereo unspecified),26,-2
CCn1cc2c3c(cccc31)CN(C(=O)COc1ccccc1)CC2,75*,-8
N/C(=N\OS(=O)(=O)c1ccccc1)c1ccccn1,i,1
CCN1c2cc(C)ccc2-n2cccc2C12CCN(C(=O)NCC(=O)OC)CC2,76*,-2
SMILES,mHTT-CaM PPI inh,Pf apPOL block
O=C(Cc1ccc(F)cc1)Nc1ncccn1,17,-3
Fc1ccc(C2=Nc3ccc(F)cc3NC(c3ccccc3)=N2)cc1,7,-3
O=C1C=CC(=NOC(=O)c2ccccc2Br)C=C1,89*,10
Cn1nc(C(=O)NCc2ccc(F)cc2)c2c1CCN(C(=O)COc1ccc(F)cc1)C2,81*,-9
Cc1ccc(NC(=O)Cc2nc(-c3ccccc3)n[nH]2)cc1C,-3,-3
O=C(C1CC(c2ccccc2F)=NO1)N1CCCC1 (stereo unspecified),-5,0
O=C(c1ccc(SCc2cccnc2)c([N+](=O)[O-])c1)N1CCCC1,4,-7
O=C(Nc1nccs1)c1ccc2c(c1)OCO2,-4,-11
COCC(C)NC(=O)c1ccc([N+](=O)[O-])cc1Cl (stereo unspecified),1,109*
Fc1ccc(Br)cc1C1CC(c2ccc(Cl)cc2)Nc2ncnn21 (stereo unspecified),14,0
CC(=O)c1ccc(NC(=O)CN2CCCCC2)cc1,-6,-5
COc1ccc(-c2nc3ccc(C)cn3c2NC(=O)C2CCCCC2)cc1,40,0
N#CC(=CNc1ccc(Cl)cc1)S(=O)(=O)c1ccc(Cl)cc1,.,-14
COCCNc1nc(SCC(=O)c2ccc(O)c(O)c2)nc2ccccc12,12,-2
CC1(C)OC(=O)C(=Cc2ccc(-c3cccc(Cl)c3)o2)C(=O)O1,55*,6
O=c1[nH]c(CNC2CC2)nc2sc3c(c12)CCN(Cc1ccccc1)C3,28,3
O=C(c1n[nH]c2c1CCCC2)N1CCCC2(C1)Nc1ccccc1NC2=NC1CCCC1 (stereo unspecified),92*,-2
O=C(NC1CCCCC1)c1ccc2c3c(onc13)-c1ccccc1C2=O,42,2
CC(=O)C1=C(O)C(=O)N(Cc2cccnc2)C1c1ccc([N+](=O)[O-])cc1 (stereo unspecified),-2,-7
COc1cccc(-n2nc(C(=O)N3CCN(c4cccc(Cl)c4)CC3)c3ccccc3c2=O)c1,61*,-2
CCN(CC)C(=NS(=O)(=O)c1cc(C)ccc1C)c1ccccc1,6,3
O=C(C1=C(O)C(=O)N(Cc2cccnc2)C1c1cccc([N+](=O)[O-])c1)c1cccs1 (stereo unspecified),-2,1
